Source: PubChem BioAssay (NCATS)
Results filed as inconclusive are left out. The source made the active and inactive calls. Calls come from the whole dose curve; as a rule, active = well fitted curve in the direction sought with a large enough effect; inconclusive = small, poorly fitted or top-dose-only effect, or another doubt; inactive = no such curve, though single readings can be large; an effect the other way counts as inactive or inconclusive.

Columns and labels:
[1] = target: Nuclear receptor subfamily 1 group I member 3 (Homo sapiens) (UniProt Q14994); assay: qHTS for Constitutive Androstane Receptor (CAR) Agonist screened against the NCATS CANVASS Library (AID 1347373); conditions: HepG2-hCAR-CYP2B6 luciferase reporter, ONE-Glo luminescence; series mostly up to 46.1 µM;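 note: every well also contained 1.5 µM PK11195 alongside the test compound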
Nuclear receptor subfamily 1 group I member 3 (Homo sapiens), sequence (Q14994 whole entry, looked up): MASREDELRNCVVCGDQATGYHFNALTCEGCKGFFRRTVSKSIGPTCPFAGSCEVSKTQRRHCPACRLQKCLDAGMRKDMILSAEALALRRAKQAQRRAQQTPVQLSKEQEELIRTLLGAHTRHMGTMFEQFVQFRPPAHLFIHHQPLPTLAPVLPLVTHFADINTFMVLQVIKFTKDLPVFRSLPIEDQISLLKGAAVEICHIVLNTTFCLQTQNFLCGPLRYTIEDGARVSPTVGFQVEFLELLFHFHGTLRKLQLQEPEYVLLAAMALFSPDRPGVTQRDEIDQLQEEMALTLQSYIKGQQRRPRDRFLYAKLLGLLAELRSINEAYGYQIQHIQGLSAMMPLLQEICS
Summary of the method: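 HepG2 cells stably carrying hCAR and a CYP2B6-2.2kb luciferase reporter, treated 24hr at 37C with compounds plus 1.5uM PK11195; activation by ONE-Glo luminescence, viability by CellTiter-Fluor.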

[2] = 10-beta competent E. coli microbial cell viability qHTS against the NCATS CANVASS Library (AID 1347376); conditions: E. coli 10-beta viability, BacTiter-Glo ATP luminescence, overnight; series mostly up to 46.1 µM
Summary of the method: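 10-beta competent E. coli (0.2 OD) were exposed overnight at 37C to compounds in an 11-point series. Viability was read as ATP-dependent BacTiter-Glo luminescence after 20 min at room temperature.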

[3] = DH5-alpha competent E. coli microbial cell viability qHTS against the NCATS CANVASS Library (AID 1347377); conditions: BacTiter-Glo ATP luminescence, overnight; series mostly up to 46.1 µM
Summary of the method: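 DH5-alpha E. coli suspension was exposed to an 11-point compound series overnight at 37 °C. Viable cells quantified by ATP luminescence (BacTiter-Glo) after 20 min at room temperature.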

[4] = qHTS for H2AX Agonists against the NCATS CANVASS Library (AID 1347378); conditions: CHO-K1 H2AX phosphorylation, HTRF TR-FRET, 3 h; series mostly up to 76.9 µM;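 note: phospho-H2AX S139 level in CHO-K1 lysates by TR-FRET emission ratio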
Summary of the method: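 CHO-K1, 1000 cells/well, o/n 37C; cpd several conc, 3 hr 37C, 0.76% DMSO; lyse 30 min RT; cryptate anti-pH2AX(S139) + d2 anti-H2AX, 24 hr RT; HTRF 665/620.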

[5] = qHTS for Inflammasome Signaling Inhibitors: IL-1-beta AlphaLISA screen against the NCATS CANVASS Library (AID 1347379); conditions: THP-1 LPS/ATP, IL-1B AlphaLISA secretion, 16 h; series mostly up to 57.5 µM;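 note: human THP-1 cells primed with LPS then triggered with ATP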
Summary of the method: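 THP-1 cells pretreated 1 hr with compound (up to 57.5 uM final), then stimulated with LPS (250 ng/mL final) and ATP (1.25 mM final). Secreted IL-1B measured by AlphaLISA after 16 hr; glyburide as positive control.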

[6] = qHTS for Antimalaria activity screened against the NCATS CANVASS Library (AID 1347380);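 note: Plasmodium falciparum strain Dd2 asexual parasites grown in red blood cells; nearly all actives have a fitted effect of over 40% in size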; conditions: P. falciparum Dd2 growth, SYBR Green fluorescence, 72 h; series mostly up to 28.7 µM
Summary of the method: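 Red blood cells infected with P. falciparum Dd2 (2.5% hematocrit final, 0.3% parasitemia) were exposed to compounds in an 11-point qHTS series for 72 hr at 37C under 5% O2 and 5% CO2. Lysis buffer with SYBR Green was then added for 18 hr, and fluorescence was read at 485/535 nm.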

[7] = Inflammasome Signaling qHTS Counterscreen: IL-1-beta AlphaLISA counterscreen against the NCATS CANVASS Library (AID 1347381); conditions: Purified IL-1beta AlphaLISA signal interference counterscreen; series mostly up to 57.5 µM;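 note: cell-free check with purified IL-1β in medium and no THP-1 cells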
Summary of the method: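 Cell-free interference check: compounds added to medium spiked with 4 pg purified IL-1β. Anti-IL-1β acceptor beads (6 ug/mL) with 0.6 nM biotinylated antibody added for 1 h at RT, then streptavidin donor beads (24 ug/mL) for 30 min in the dark. AlphaLISA read at 680/615 nm.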

[8] = Cytotoxicity qHTS for assessment of Hepg2 cells membrane integrity screened against the NCATS CANVASS Library (AID 1347387); conditions: HepG2 LDH release (CytoTox-ONE) fluorescence, 5 h; series mostly up to 46.1 µM
Summary of the method: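 HepG2 cells (2000/well) attached overnight, then exposed 5 hr at 37C to compounds in an 11-point series (0.59 nM - 46 uM final). LDH release from damaged membranes read fluorometrically (CytoTox-ONE; 560/590 nm) after 10 min at room temperature.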

[9] = qHTS for Activators of p53 Stress Response Pathway screened against the NCATS CANVASS Library (AID 1347388); conditions: p53RE-bla HCT-116, beta-lactamase reporter, 16 h; series mostly up to 46.1 µM
Summary of the method: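 p53RE-bla HCT-116 cells (4000/well) were pre-incubated for 5 h, then treated with compound (11 points) for 16 h at 37C. After 2 h with CCF4, the 460/530 nm ratio gave reporter activation; CellTiter-Glo measured viability.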

[10] = qHTS assay for small molecule disruptors of mitochondrial membrane potential screened against the NCATS CANVASS Library (AID 1347389); conditions: HepG2 mitochondrial membrane potential, m-MPI red/green ratio, 1.5 h; series mostly up to 46.1 µM; note: nearly all actives have a fitted effect of over 60% in size
Summary of the method: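 HepG2 cells (2,000/well) plated overnight, then exposed to compounds in 11-point qHTS series for 1 h at 37C before 30 min Mito-MPS dye; depolarization read as fall in red aggregate (590 nm) to green monomer (535 nm) fluorescence.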

[11] = Secretion counterscreen for inhibitors of the SERCaMP assay screened against the NCATS CANVASS Library (AID 1347390); conditions: SH-SY5Y constitutive GLuc secretion, luminescence, 20 h; series mostly up to 76.6 µM;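 note: light from luciferase secreted into medium read as a measure of general secretion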
Summary of the method: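 SH-SY5Y-GLuc STOP cells; 4 h attach; cpds 0.001 - 77 uM (qHTS, 11 pts), 20 h 37C/5% CO2; coelenterazine in glow buffer; luminescence, 5 s exposure.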

[12] = qHTS for activators of Nrf2/ARE signaling pathway screened against the NCATS CANVASS Library (AID 1347391); conditions: ARE-bla HepG2, beta-lactamase reporter, 16 h; series mostly up to 46.1 µM; note: nearly all actives have a fitted effect of over 60% in size
Summary of the method: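 ARE-bla HepG2 beta-lactamase reporter cells exposed to compounds for 16 h at 37C; CCF4 substrate 2 h, fluorescence at ex 405 nm, em 460/530 nm. Viability by CellTiter-Glo luminescence.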

[13] = qHTS for activators of dead-cell proteases activity screened against the NCATS CANVASS Library (AID 1347392); conditions: HepG2 cytotoxicity, dead-cell protease luminescence, 5 h; series mostly up to 46.1 µM;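 note: luminescence from protease leaking out of membrane-damaged cells cleaving impermeant substrate; rising signal means more cytotoxicity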
Summary of the method: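 HepG2 cells, 2000/well, attached 18 h at 37C, then exposed to compounds (11-point qHTS) for 5 h. Dead-cell protease release read as luminescence from cell-impermeant AAF-aminoluciferin substrate after 15 min at room temperature.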

[14] = qHTS for inhibitors of ER calcium dysfunction: SERCaMP assay screened against the NCATS CANVASS Library (AID 1347393); conditions: SH-SY5Y GLuc-SERCaMP secretion, thapsigargin, luminescence; series mostly up to 76.6 µM; note: nearly all actives have a fitted effect of over 40% in size; note: potency is the fitted concentration of half-maximal effect
Summary of the method: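 SH-SY5Y GLuc-SERCaMP, 1000 cells/well, 4 h attach; cpd 16 h, 37C/5% CO2; thapsigargin (added as 6x 600 nM) 4 h; coelenterazine; luminescence. Reduced reporter release = ER Ca stabilization.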

[15] = Vero-766 cells viability qHTS against the NCATS CANVASS Library: Counterscreen for Zika virus inhibition assay (AID 1347394); conditions: Vero 766 viability, CellTiter-Glo luminescence, 72 h; series mostly up to 46.1 µM; note: nearly all actives have a fitted effect of over 60% in size
Summary of the method: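 Vero 766, no virus; 1000 cells/well; o/n attach; cpd 11-pt; 72 h, 37C, 5% CO2; CTG luminescence; cell-free media wells = 100% inhibition.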

[16] = qHTS for inhibitors of Wild type Zika virus screened against the NCATS CANVASS Library (AID 1347396); conditions: Vero cells, Zika virus CPE, CellTiter-Glo, 72 h; series mostly up to 45.9 µM;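 note: ATP luminescence of surviving cells so rescue from viral cell killing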
Summary of the method: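 Luminescent CellTiter Glo read-out of virus-induced cytotoxicity, 72 h post-infection, in Vero 766 cells. Compounds were tested at 11 concentrations; uninfected, vehicle-treated wells defined 100% inhibition.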

[17] = Viability qHTS for inhibitors of the SERCaMP assay screened against the NCATS CANVASS Library (AID 1347400); conditions: SH-SY5Y SERCaMP cells viability, CellTiter-Glo, 48 h; series mostly up to 92.2 µM; note: nearly all actives have a fitted effect of over 70% in size
Summary of the method: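 SH-SY5Y-GLuc SERCaMP MJH297-derived cells, 1000/well, plated 4 h, then exposed to compounds in an 11-point qHTS series for 48 h at 37C. Viability read as CellTiter-Glo luminescence.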

[18] = Redox Reaction Profiling qHTS: Assay Interference Panel against the NCATS CANVASS Library (AID 1347401); conditions: resazurin-DTT redox cycling, fluorescence, 15 min; series mostly up to 57.1 µM; note: potency is the fitted concentration of half-maximal effect
Summary of the method: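 Compounds in 11-point series incubated with 5 uM resazurin and 200 uM DTT in 50 mM HEPES pH 7.3, 50 mM NaCl. Resorufin fluorescence (Ex 525/Em 598) read before and after 15 min in the dark.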

[19] = qHTS for Hypoxia signaling pathway (HIF-1) antagonists against the NCATS CANVASS Library (AID 1347374); conditions: HRE-bla ME-180 cells, HIF-1 beta-lactamase reporter, CoCl2; note: potency is the fitted concentration of half-maximal effect; nearly all actives have a fitted effect of over 60% in size
Summary of the method: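 HRE-bla ME-180 cells in medium with 0.5% dialyzed FBS received compounds (11-point series) plus CoCl2 (60 uM addition stock) for 17 hrs at 37C. Beta-lactamase activity read with CCF4 (405 nm ex, 460/530 nm em); CellTiter-Glo viability measured in same wells.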

[20] = qHTS for Hypoxia signaling pathway (HIF-1) agonists against the NCATS CANVASS Library (AID 1347375); conditions: HRE-bla ME-180 cells, HIF-1 beta-lactamase reporter, 17 h; series mostly up to 38.3 µM
Summary of the method: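 HRE-bla ME-180 cells (0.5% dialyzed FBS) were pre-incubated 5 hrs at 37C, then exposed to compounds in an 11-point series for 17 hrs. Read-out was CCF4-AM beta-lactamase FRET (460/530 nm emissions), with CellTiter-Glo viability in the same wells.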

Measured: Potency

COC(=O)[C@@H]1[C@H]2C[C@H]3c4[nH]c5ccccc5c4CCN3C[C@@H]2CC[C@@H]1O
active: [14] 30.5 µM
not listed: [19] | [20]
inactive: all other assays above

O=C(O)C(O)Cc1ccc(O)c(O)c1 (centres undefined)
active: [19] 8.38 µM | [18] 15.2 µM
not listed: [6] | [14]
inactive: all other assays above

O=c1cc(-c2ccccc2)oc2cc(O)c(O)c(O)c12
not listed: [3] | [19]
inactive: all other assays above
